Test [1] has as its target Estrogen receptor (Homo sapiens) (UniProt P03372). The test is described as follows: ATG_hERa_XSP2: Attagene TRANS-FACTORIAL Multi-Species (XSP2) HepG2 Assay for human Estrogen Receptor (ERa) (AID 2283827). Summed up: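 Trans-activation of exogenous human ERa-Gal4 chimera read in HepG2 as reporter transcript after 24 h exposure; medium included 3 nM 6-alpha-fluorotestosterone and 1.5 nM norgestrel. Quantified by RT-PCR with capillary electrophoresis, positive-direction fitting against DMSO.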

Test [2] has as its system frog Estrogen Receptor (ER2), gene 100174814. The experiment in a line: ATG_frER2_XSP2: Attagene TRANS-FACTORIAL Multi-Species (XSP2) HepG2 Assay for frog Estrogen Receptor (ER2) (AID 2283828). In a few lines: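 Induction of reporter mRNA, baseline set by DMSO, is the endpoint. The panel was run in transfected HepG2 cells over 24 h, with 3 nM 6-alpha-fluorotestosterone and 1.5 nM norgestrel present to stimulate androgen receptor.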

Test [3] deals with Peroxisome proliferator-activated receptor gamma (Homo sapiens) (UniProt P37231). The test is described as follows: ATG_hPPARg_XSP2: Attagene TRANS-FACTORIAL Multi-Species (XSP2) HepG2 Assay for human Peroxisome Proliferator-activated Receptor gamma (PPARg) (AID 2283829).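 Further: actives raise reporter mRNA above DMSO so AC50 reflects PPARg activation.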 Summed up: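 Human HepG2 cells carried transiently transfected Gal4 reporter units and were treated with chemical for 24 h alongside androgen-receptor stimulants (3 nM 6-alpha-fluorotestosterone, 1.5 nM norgestrel). Reporter transcripts were detected by RT-PCR with capillary electrophoresis, analysed in the positive direction against DMSO.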

For test [4], the target named is mouse Peroxisome Proliferator-activated Receptor gamma (PPARg), Pparg (gene 19016) (UniProt P37238). The test is described as follows: ATG_mPPARg_XSP2: Attagene TRANS-FACTORIAL Multi-Species (XSP2) HepG2 Assay for mouse Peroxisome Proliferator-activated Receptor gamma (PPARg) (AID 2283830).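 Further: hits are gains in reporter mRNA above DMSO so AC50 marks activation.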 Summed up:
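Multiplexed TRANS reporter readout: after 24 h chemical exposure of transfected HepG2 cells (with 3 nM 6-alpha-fluorotestosterone, 1.5 nM norgestrel present), RNA reverse-transcribed, amplified, 6-FAM-labelled and resolved by capillary electrophoresis; mouse PPARg-Gal4 induction scored against DMSO.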

Test [5] deals with Nuclear receptor subfamily 1 group I member 2 (Mus musculus) (UniProt O54915). The experiment in a line: ATG_mPXR_XSP2: Attagene TRANS-FACTORIAL Multi-Species (XSP1) HepG2 Assay for mouse Pregnane X Receptor (PXR) (AID 2283831). In a few lines:
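Fluorescence signals from capillary electrophoresis of RT-PCR-amplified reporter mRNA give the readout, gain-of-signal versus DMSO. Transfected HepG2 cells, 24 h dosing, medium contained 3 nM 6-alpha-fluorotestosterone and 1.5 nM norgestrel.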

Test [6] concerns the target zebrafish Thyroid Hormone Receptor alpha (TRa), thraa (gene 30670) (UniProt Q98867). The experiment in a line: ATG_zfTRa_XSP2: Attagene TRANS-FACTORIAL Multi-Species (XSP1) HepG2 Assay for zebrafish Thyroid Hormone Receptor alpha (TRa) (AID 2283832).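 Further: actives raise zebrafish TRa-Gal4 reporter transcript above DMSO baseline.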 In a few lines:
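Chimeric zebrafish TRa-Gal4 activity read in transfected human HepG2 as GAL4-UAS reporter transcripts, 24 h post-dose, via RT-PCR with labeled primer extension and capillary electrophoresis. Medium also carries 3 nM 6-alpha-fluorotestosterone and 1.5 nM norgestrel; DMSO baseline.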

Test [7] deals with zebrafish Peroxisome Proliferator-activated Receptor gamma (PPARg), gene 557037. The experiment in a line: ATG_zfPPARg_XSP2: Attagene TRANS-FACTORIAL Multi-Species (XSP2) HepG2 Assay for zebrafish Peroxisome Proliferator-activated Receptor gamma (PPARg) (AID 2283833).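 Further: actives increase reporter signal over DMSO so AC50 reflects activation.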 Summed up:
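HepG2, transient MRTU transfection, 24 h compound; zfPPARg-GAL4 reporter mRNA by RT-PCR + capillary electrophoresis; gain-of-signal vs DMSO.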

A short description of test [8]: ATG_M_61_XSP2: Attagene TRANS-FACTORIAL Multi-Species (XSP2) HepG2 Assay for M61 Transcription Factor (Internal Marker) (AID 2283835; active means hit-call score of the fitted dose curve at least 0.9, where 1 is the maximum; inactive means score below 0.9;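 further: active means a rise in signal above the DMSO baseline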). In a few lines: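 Signal was mRNA induction detected as fluorescence after RT-PCR and capillary electrophoresis, analysed in the gain direction with DMSO as baseline. HepG2 cells transiently carrying reporter constructs received chemicals for 24 h.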

Test [9] deals with zebrafish Thyroid Hormone Receptor beta (TRb), thrb (gene 30607) (UniProt Q9PVE4). The test is described as follows: ATG_zfTRb_XSP2: Attagene TRANS-FACTORIAL Multi-Species (XSP1) HepG2 Assay for zebrafish Thyroid Hormone Receptor beta (TRb) (AID 2283836). Summed up:
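Reporter transcripts measured by RT-PCR, 6-FAM labelling, HpaI digestion and capillary electrophoresis after 24 h chemical exposure. Human HepG2 cells carry an exogenous zebrafish TRb-GAL4 chimera; medium included 3 nM 6-alpha-fluorotestosterone plus 1.5 nM norgestrel.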

The nature of test [10]: ATG_XTT_Cytotoxicity_XSP2: Cytotoxicity Assessment in the Attagene TRANS-FACTORIAL Multi-Species (XSP2) HepG2 Assay (AID 2283837). Summed up:
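XTT-based cell number read-out in human HepG2 liver cells carrying transfected reporter units, measured 24 h after chemical dosing. Activity is signal loss versus DMSO baseline.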

Test [11] concerns the target human Thyroid hormone Receptor alpha (TRa), THRA (gene 7067) (UniProt P10827). The experiment in a line: ATG_hTRa_XSP2: Attagene TRANS-FACTORIAL Multi-Species (XSP2) HepG2 Assay for human Thyroid hormone Receptor alpha (TRa) (AID 2283838). Summed up:
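Reporter transcripts were read by RT-PCR with fluorescent primer extension, HpaI digestion and capillary electrophoresis. These came from HepG2 cells carrying multiplexed TRa-Gal4 TRANS constructs, harvested 24 hours after dosing. The medium also held 6-alpha-fluorotestosterone (3 nM) and norgestrel (1.5 nM), and increases were fitted against DMSO.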

Test [12] addresses human Thyroid hormone Receptor beta (TRb), THRB (gene 7068) (UniProt P10828). The test is described as follows: ATG_hTRb_XSP2: Attagene TRANS-FACTORIAL Multi-Species (XSP2) HepG2 Assay for human Thyroid hormone Receptor beta (TRb) (AID 2283840).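 Further: actives raise reporter mRNA so potency reflects agonist-like gain of signal.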 In a few lines: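 Gain-of-signal reporter transcription, referenced to DMSO, was measured in transiently transfected HepG2 after 24 h exposure; labeled RT-PCR products were resolved by capillary electrophoresis. Assay medium included 3 nM 6-alpha-fluorotestosterone and 1.5 nM norgestrel.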

Test [13] deals with Sodium/Iodide Symporter (NIS), SLC5A5 (gene 6528). The test is described as follows: CPHEA_Stoker_NIS_Inhibition_RAIU: CPHEA's Radioactive Iodide Uptake (RAIU) Assay for Sodium/Iodide Symporter (NIS) Inhibition, Stoker and Laws Labs (AID 2283841). In a few lines:
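HEK293T cells stably expressing human NIS (hNIS-HEK293T-EPA) were exposed to test chemicals at 0.001–100uM (0.5% final DMSO) with 125I at a final 329pM in HBSS/10mM HEPES pH 7.4. After 2 hours at room temperature and ice-cold washes, intracellular 125I was counted as CPM and normalized to DMSO wells.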

Test [14] can be described thus: CPHEA_Stoker_NIS_Cytotoxicity: Cytotoxicity Assessment for CPHEA's Radioactive Iodide Uptake (RAIU) Assay for Sodium/Iodide Symporter (NIS) Inhibition, Stoker and Laws Labs (AID 2283897). In a few lines:
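hNIS-HEK293T-EPA human kidney cells were exposed for 2 hours at room temperature to test chemicals (0.001–100uM, 0.5% final DMSO) in HEPES-buffered HBSS, pH 7.4. Viability was read as ATP content by luciferase bioluminescence, loss of signal versus DMSO.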

Test [15] in a line: ATG_M_32_XSP2: Attagene TRANS-FACTORIAL Multi-Species (XSP2) HepG2 Assay for M19 Transcription Factor (Internal Marker) (AID 2283826). Summed up:
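An internal background marker among multiplexed transfected reporters in HepG2 liver cells was measured 24 h after dosing. Androgen receptor stimulation came from 3 nM 6-alpha-fluorotestosterone and 1.5 nM norgestrel.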

Test [16] has as its system turtle Thyroid Hormone Receptor, alpha (TRa), gene 101949057. The experiment in a line: ATG_trTRa_XSP2: Attagene TRANS-FACTORIAL Multi-Species (XSP1) HepG2 Assay for turtle Thyroid Hormone Receptor, alpha (TRa) (AID 2283834).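 Further: hits raise reporter mRNA over the DMSO baseline so AC50 marks activators.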 Summed up:
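Multiplexed TRANS reporter assay; HepG2 carrying NR-Gal4 constructs treated 24 h. mRNA of the GAL4-UAS reporter quantified via labelled RT-PCR fragments on a genetic analyzer, vs DMSO negative control.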

Structures are written as SMILES. Where “and” joins values, the source holds several entries; their conditions need not be identical. Equal entries are not always repeated. Records with an inconclusive call do not appear. Some compounds were tested as several samples or in several runs, with calls that do not always agree. Calls of active or inactive are those of the source. How the source made its calls, unless noted: active means hit-call score of the fitted dose curve at least 0.9, where 1 is the maximum; inconclusive means response in the unintended direction; inactive means score below 0.9.

zebrafish Thyroid Hormone Receptor alpha (TRa), thraa (gene 30670), sequence (Q98867 whole entry, looked up, the tested form may be a part): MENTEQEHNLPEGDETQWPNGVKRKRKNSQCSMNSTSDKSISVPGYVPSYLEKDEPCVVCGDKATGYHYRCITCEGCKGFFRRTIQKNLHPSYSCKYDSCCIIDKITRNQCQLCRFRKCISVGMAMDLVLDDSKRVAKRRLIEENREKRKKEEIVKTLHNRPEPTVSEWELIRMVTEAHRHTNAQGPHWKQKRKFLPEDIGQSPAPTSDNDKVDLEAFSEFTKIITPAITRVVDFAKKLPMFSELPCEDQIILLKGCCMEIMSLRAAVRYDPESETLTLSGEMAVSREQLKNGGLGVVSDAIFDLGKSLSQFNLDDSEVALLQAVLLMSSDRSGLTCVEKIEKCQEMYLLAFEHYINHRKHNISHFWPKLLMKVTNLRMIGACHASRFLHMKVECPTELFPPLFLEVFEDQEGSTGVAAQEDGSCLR
zebrafish Thyroid Hormone Receptor beta (TRb), thrb (gene 30607), sequence (Q9PVE4 whole entry, looked up, the tested form may be a part): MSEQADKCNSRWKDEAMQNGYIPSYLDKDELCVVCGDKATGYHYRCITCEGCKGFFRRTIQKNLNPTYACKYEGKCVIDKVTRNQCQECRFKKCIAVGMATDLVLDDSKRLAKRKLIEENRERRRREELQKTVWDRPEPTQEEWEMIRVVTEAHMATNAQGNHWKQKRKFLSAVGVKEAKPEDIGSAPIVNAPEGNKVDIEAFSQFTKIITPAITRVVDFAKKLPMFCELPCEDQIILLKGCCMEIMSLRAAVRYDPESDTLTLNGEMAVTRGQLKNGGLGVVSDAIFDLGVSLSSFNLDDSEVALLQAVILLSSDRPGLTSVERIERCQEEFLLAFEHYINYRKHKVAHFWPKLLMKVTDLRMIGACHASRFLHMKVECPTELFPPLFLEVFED
mouse Peroxisome Proliferator-activated Receptor gamma (PPARg), Pparg (gene 19016), sequence (P37238 whole entry, looked up, the tested form may be a part): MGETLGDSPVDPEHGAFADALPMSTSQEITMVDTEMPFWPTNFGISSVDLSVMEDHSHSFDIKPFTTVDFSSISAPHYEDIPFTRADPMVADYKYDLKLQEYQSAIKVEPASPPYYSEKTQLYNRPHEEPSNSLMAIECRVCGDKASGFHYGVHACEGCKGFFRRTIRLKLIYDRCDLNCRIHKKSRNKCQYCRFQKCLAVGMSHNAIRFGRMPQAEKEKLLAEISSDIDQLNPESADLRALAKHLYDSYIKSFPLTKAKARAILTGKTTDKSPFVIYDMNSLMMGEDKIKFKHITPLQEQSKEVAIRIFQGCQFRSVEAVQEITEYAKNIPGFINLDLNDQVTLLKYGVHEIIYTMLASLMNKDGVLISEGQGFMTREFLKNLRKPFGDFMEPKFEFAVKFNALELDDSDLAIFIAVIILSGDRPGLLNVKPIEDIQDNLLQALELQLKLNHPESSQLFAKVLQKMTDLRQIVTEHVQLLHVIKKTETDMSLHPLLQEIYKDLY
Estrogen receptor (Homo sapiens), sequence (P03372 whole entry, looked up, the tested form may be a part): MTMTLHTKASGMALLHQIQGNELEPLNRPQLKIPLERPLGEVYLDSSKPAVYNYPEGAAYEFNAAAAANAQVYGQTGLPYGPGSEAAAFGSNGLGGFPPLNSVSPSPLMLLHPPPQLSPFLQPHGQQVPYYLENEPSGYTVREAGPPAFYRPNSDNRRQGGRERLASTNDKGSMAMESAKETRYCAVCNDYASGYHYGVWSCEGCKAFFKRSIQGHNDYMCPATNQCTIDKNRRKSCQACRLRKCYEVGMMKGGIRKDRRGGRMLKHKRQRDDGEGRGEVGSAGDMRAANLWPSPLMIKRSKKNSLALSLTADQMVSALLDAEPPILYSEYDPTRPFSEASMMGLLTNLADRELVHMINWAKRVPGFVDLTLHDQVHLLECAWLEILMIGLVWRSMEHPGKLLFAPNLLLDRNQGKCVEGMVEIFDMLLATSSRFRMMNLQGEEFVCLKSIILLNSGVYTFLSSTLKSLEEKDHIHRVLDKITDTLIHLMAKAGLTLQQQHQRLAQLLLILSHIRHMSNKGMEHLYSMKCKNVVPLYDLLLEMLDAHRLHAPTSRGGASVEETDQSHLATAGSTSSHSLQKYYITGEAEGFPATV
Peroxisome proliferator-activated receptor gamma (Homo sapiens), sequence (P37231 whole entry, looked up, the tested form may be a part): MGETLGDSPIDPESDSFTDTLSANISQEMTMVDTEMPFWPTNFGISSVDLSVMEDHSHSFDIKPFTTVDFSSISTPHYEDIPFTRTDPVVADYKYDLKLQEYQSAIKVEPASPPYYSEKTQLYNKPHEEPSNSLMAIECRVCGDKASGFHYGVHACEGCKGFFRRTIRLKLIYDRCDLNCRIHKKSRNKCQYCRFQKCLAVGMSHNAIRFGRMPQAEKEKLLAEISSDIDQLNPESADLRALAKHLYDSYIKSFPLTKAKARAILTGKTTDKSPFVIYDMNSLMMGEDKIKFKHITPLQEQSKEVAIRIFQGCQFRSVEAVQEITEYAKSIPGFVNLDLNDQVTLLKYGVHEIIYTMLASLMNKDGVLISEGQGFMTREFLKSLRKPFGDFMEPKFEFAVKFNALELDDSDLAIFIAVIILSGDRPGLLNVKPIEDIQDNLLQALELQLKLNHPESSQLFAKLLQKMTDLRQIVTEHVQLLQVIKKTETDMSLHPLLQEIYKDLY
human Thyroid hormone Receptor alpha (TRa), THRA (gene 7067), sequence (P10827 whole entry, looked up, the tested form may be a part): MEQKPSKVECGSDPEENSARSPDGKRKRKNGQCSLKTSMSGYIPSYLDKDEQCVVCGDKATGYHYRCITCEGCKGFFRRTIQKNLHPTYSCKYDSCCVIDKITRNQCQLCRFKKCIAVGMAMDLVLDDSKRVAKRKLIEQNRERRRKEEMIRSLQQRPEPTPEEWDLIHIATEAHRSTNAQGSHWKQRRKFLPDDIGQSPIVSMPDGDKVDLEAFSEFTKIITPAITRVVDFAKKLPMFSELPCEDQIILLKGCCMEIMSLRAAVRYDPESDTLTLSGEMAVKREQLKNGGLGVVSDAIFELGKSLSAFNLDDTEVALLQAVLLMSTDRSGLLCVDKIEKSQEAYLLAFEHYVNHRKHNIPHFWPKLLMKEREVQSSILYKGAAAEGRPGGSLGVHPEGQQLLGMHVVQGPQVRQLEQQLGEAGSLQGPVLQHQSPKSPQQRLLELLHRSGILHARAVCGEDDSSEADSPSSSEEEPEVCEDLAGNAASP
Nuclear receptor subfamily 1 group I member 2 (Mus musculus), sequence (O54915 whole entry, looked up): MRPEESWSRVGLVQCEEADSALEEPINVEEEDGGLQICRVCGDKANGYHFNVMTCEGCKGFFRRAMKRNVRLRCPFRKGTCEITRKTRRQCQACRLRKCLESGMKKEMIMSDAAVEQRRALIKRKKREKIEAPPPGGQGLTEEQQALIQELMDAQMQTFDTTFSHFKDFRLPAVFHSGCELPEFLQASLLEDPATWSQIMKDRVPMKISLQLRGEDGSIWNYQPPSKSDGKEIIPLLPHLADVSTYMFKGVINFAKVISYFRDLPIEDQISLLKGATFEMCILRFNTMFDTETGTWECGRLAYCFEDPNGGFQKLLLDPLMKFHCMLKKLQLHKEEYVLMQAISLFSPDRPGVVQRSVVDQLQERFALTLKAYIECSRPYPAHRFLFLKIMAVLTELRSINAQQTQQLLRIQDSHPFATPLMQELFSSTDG
human Thyroid hormone Receptor beta (TRb), THRB (gene 7068), sequence (P10828 whole entry, looked up): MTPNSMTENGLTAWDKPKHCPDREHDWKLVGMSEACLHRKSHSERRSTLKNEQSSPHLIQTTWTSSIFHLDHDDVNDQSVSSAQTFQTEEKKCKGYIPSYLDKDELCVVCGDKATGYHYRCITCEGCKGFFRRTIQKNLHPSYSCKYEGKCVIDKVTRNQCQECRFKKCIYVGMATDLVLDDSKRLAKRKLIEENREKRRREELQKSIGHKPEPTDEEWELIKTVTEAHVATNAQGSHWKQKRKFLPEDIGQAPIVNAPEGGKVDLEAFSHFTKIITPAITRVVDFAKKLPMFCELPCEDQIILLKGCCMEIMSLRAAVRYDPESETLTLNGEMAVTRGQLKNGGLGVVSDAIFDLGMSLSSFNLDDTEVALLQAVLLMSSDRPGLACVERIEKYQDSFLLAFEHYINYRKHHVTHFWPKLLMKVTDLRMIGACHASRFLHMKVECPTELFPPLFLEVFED

Turning to `CCCCc1ccc(O)cc1`, the AC50 was 4.58 µM (active) and 3.47 µM (active) in test [1]; 4.69 µM (active) and 2.33 µM (active) in test [2]; 100 µM (active) in test [3]; 74.6 µM (active) and 93.5 µM (active) in test [4]; 31 µM (active) in test [12]. Moreover, the call in test [5], in [6], in test [7], in test [8], in test [9] and in [10] was inactive. For the same compound, the compound was classed as inactive in [11], in test [12], in test [13] and in test [14].
For the compound `O=S1(=O)OCC2C(CO1)C1(Cl)C(Cl)=C(Cl)C2(Cl)C1(Cl)Cl` (stereo not given), the outcome in test [14] was inactive.
As for `CC(C)(C)N(NC(=O)c1ccc(Cl)cc1)C(=O)c1ccccc1`, the outcome in test [13] and in test [14] was inactive.
On to `O=P(Oc1ccccc1)(Oc1ccccc1)Oc1ccccc1`, for which the result in test [15], in test [6], in test [16], in test [8] and in test [9] was inactive. Moreover, the half-maximal activity concentration (AC50) in test [1] is 1.44 µM (active); in [2], 2.82 µM (active); in [3] it was 4.79 µM (active); in test [4] it was 5.79 µM (active); in test [5], 0.303 µM (active); in test [7], 9.78 µM (active). Further, in [13], the AC50 was 50 µM (active).

Usually AC50 stands for the concentration giving half of the maximal activity seen.

For the origin of these results see PubChem BioAssay (EPA / NIEHS).
